Assay [1] deals with Serine/threonine-protein kinase MRCK beta (Homo sapiens) (UniProt Q9Y5S2). To be noted: at 1 µM.
For assay [2] the target is unchanged. Conditions: at 10 µM.
Assay [3] deals with Ribosomal protein S6 kinase alpha-5 (Homo sapiens) (UniProt O75582). To be noted: at 1 µM.
Assay [4] has the same target. To be noted: at 10 µM.
For assay [5], the target named is Ribosomal protein S6 kinase alpha-4 (Homo sapiens) (UniProt O75676). Conditions: at 1 µM.
Assay [6] has the same target. To be noted: at 10 µM.
Assay [7] deals with SRSF protein kinase 3 (Homo sapiens) (UniProt Q9UPE1). To be noted: at 1 µM.
Chain of SRSF protein kinase 3 (Homo sapiens) (Q9UPE1 whole entry): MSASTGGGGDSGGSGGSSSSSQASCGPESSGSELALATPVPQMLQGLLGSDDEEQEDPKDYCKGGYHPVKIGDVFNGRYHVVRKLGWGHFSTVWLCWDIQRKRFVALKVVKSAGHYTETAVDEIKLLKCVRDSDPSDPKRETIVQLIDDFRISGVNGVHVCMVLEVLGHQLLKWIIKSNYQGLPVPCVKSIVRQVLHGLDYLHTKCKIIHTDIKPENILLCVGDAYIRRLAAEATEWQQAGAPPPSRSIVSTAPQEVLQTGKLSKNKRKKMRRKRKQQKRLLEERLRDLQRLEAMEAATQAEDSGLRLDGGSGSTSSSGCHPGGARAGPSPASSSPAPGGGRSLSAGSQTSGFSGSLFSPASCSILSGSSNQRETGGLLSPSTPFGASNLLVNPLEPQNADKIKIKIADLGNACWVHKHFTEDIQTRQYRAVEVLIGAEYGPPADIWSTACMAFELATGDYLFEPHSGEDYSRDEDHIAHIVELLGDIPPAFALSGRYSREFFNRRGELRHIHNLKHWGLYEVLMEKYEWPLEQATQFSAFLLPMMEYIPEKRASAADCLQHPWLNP
For assay [8] the target is unchanged. To be noted: at 10 µM.
The target of assay [9] is T1, Serine/threonine-protein kinase 4 (Homo sapiens) (UniProt Q13043).
T1 sequence (whole entry): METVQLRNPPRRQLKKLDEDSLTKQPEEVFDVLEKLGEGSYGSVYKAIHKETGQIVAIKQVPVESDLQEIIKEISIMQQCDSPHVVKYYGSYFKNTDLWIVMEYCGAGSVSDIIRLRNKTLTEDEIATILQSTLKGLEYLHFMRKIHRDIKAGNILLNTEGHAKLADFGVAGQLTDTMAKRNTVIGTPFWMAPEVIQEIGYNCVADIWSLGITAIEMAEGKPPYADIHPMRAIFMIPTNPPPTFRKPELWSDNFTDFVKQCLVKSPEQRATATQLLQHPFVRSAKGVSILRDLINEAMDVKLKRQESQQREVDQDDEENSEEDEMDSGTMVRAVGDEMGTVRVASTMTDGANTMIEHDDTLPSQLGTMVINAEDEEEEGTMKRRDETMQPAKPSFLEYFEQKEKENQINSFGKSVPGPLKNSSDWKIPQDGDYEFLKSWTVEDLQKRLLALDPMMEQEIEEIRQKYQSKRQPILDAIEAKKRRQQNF
To be noted: at 1 µM.

Assay [10] deals with T1, Serine/threonine-protein kinase 4 (Homo sapiens). To be noted: at 10 µM.

By residual activity is commonly meant the signal under treatment as a percentage of the control signal.

Chain of Ribosomal protein S6 kinase alpha-5 (Homo sapiens) (O75582 whole entry, looked up): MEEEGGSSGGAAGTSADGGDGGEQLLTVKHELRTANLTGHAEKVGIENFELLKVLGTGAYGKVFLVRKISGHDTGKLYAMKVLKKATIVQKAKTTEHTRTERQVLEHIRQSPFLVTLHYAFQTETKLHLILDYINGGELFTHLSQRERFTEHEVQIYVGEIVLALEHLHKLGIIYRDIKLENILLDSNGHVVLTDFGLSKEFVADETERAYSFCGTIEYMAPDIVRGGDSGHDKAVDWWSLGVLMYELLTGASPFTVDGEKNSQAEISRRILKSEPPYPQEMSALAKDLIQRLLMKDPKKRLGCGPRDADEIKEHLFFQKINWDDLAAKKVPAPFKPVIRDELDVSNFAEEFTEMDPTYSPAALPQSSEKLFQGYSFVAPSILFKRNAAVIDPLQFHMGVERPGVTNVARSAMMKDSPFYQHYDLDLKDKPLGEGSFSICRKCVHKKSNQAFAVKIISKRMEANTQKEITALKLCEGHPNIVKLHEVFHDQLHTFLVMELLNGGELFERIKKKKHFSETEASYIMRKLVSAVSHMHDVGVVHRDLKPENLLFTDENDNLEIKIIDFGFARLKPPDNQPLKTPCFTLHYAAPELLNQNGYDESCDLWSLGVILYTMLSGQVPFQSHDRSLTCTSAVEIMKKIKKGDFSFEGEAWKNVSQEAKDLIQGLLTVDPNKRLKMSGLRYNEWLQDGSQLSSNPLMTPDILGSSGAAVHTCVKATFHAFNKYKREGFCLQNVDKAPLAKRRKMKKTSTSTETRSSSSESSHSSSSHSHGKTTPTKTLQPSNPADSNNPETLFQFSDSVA
Chain of Ribosomal protein S6 kinase alpha-4 (Homo sapiens) (O75676 whole entry, looked up): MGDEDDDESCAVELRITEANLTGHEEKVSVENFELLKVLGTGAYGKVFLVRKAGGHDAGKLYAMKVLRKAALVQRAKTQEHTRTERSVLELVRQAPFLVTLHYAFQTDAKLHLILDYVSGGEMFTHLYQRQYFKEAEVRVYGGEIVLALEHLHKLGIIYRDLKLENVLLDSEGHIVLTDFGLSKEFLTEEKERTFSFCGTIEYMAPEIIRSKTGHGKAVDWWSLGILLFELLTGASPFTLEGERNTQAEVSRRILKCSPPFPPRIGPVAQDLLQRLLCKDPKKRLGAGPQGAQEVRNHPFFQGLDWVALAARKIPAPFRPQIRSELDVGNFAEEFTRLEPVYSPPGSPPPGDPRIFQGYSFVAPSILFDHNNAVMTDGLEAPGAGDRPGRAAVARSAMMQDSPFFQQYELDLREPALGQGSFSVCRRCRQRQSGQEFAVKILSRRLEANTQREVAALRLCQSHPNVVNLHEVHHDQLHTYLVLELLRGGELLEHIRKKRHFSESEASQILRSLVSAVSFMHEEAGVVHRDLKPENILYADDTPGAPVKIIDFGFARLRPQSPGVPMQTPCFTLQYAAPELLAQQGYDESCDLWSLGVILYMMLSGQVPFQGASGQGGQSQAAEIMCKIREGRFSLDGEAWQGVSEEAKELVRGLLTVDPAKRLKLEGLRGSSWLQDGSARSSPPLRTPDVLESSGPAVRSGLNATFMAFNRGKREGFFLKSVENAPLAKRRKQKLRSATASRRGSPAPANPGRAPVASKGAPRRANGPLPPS
Chain of Serine/threonine-protein kinase MRCK beta (Homo sapiens) (Q9Y5S2 whole entry): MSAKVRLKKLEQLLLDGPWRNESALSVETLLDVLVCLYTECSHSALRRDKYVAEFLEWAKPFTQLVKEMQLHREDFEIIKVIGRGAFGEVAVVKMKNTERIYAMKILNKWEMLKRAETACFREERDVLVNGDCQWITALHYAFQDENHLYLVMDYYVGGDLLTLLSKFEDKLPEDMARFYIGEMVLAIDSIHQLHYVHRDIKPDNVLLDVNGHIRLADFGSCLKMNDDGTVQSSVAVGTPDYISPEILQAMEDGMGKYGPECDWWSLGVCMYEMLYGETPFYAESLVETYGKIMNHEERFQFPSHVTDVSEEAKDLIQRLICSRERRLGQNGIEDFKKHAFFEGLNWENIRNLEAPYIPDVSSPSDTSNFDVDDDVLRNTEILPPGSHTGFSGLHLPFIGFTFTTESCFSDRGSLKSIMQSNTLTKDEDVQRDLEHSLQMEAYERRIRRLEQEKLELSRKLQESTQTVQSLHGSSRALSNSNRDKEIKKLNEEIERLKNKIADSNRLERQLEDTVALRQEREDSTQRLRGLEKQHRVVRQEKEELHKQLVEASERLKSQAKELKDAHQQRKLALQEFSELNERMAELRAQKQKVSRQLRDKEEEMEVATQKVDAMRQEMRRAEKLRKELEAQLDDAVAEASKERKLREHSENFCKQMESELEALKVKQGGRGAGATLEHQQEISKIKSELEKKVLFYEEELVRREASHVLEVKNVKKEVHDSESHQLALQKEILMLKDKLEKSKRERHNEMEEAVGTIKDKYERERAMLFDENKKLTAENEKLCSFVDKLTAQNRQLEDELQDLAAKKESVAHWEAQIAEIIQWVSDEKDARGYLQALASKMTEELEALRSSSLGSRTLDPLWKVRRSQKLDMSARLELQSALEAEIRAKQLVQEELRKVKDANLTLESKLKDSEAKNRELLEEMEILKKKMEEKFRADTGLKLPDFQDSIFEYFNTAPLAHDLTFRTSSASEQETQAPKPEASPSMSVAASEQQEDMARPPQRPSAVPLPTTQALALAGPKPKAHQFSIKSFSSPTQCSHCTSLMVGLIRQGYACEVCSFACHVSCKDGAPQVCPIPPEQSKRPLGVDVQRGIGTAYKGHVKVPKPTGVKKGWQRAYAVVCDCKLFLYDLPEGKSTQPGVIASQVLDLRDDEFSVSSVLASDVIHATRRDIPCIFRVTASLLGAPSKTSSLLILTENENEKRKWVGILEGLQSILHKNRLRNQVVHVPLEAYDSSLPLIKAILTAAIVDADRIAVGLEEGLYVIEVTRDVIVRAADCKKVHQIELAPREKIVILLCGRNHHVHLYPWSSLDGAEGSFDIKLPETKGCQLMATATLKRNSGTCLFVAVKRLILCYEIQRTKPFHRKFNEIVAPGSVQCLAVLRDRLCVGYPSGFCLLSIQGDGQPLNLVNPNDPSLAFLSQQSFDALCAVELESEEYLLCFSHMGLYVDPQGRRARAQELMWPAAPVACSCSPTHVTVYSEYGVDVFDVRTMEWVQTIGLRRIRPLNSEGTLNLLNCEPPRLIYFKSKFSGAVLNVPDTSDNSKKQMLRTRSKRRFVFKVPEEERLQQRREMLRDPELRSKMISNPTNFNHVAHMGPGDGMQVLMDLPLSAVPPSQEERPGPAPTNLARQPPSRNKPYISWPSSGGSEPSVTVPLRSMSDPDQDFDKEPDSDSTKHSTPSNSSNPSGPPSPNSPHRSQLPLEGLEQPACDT

As to `Cc1ccc(NC2=CC(=O)c3sc(C)nc3C2=O)cc1`, the residual activity turned out to be 87% in assay [1]; 86% in [2]; 106% in assay [3]; 113% in [4]; 96% in assay [5]; 90% in assay [6]. Also, the residual activity amounted to 101% in assay [7], 103% in assay [8], 72% in assay [9] and 111% in assay [10].

With `COc1cc2ncnc(Nc3ccc(Oc4ccccc4)cc3)c2cc1OC`, the residual activity turned out to be 99% in assay [1]; 114% in assay [2]; 137% in [3]; 129% in [4]; 89% in [5]; 135% in [6]. In addition, the residual activity in [7] turned out to be 105%; in assay [8] it was 81%; in [9], 99%; in [10] it was 93%.

As to `Oc1ccc(Nc2nc(-c3ccc(Cl)cc3)cs2)cc1`, the residual activity is 111% in [1]; 129% in assay [2]; 97% in assay [3]; 107% in assay [4]; 109% in [5]; 94% in assay [6]. For the same compound, the residual activity worked out at 110% in [7], 97% in assay [8], 78% in assay [9] and 87% in [10].

In the case of `COc1cc2ncnc(N3CCN(C(=O)Nc4ccc(Oc5ccccc5)cc4)CC3)c2cc1OC`, the residual activity in assay [1] was found to be 83%; in [2], 87%; in assay [3], 113%; in assay [4] it was 104%; in [5], 93%; in assay [6], 123%. Also, the residual activity in assay [7] amounted to 109%; in assay [8], 79%; in [9], 85%; in assay [10], 88%.

Turning to `CO[C@@H]1[C@H](N(C)C(=O)c2ccccc2)C[C@H]2O[C@]1(C)n1c3ccccc3c3c4c(c5c6ccccc6n2c5c31)C(=O)NC4`, the residual activity in assay [1] turned out to be 85%; in assay [2], 68%; in assay [3] it was 13%; in assay [4] it was 8%; in [5], 12%; in [6], 8%. Further, the residual activity is 96% in assay [7], 77% in assay [8], 1% in assay [9] and 2% in [10].

Take `Cc1ccc(S(=O)(=O)/C=C/C#N)cc1`: the residual activity in [1] turned out to be 89%; in [2], 92%; in assay [3], 111%; in assay [4], 125%; in assay [5], 105%; in assay [6], 99%. Besides, the residual activity in assay [7] came out at 100%; in [8], 102%; in assay [9] it was 79%; in assay [10], 109%.

As for `Nc1nc(Nc2ccc(S(N)(=O)=O)cc2)nn1C(=S)Nc1c(F)cccc1F`, the residual activity in assay [1] worked out at 8%; in assay [2], 3%; in assay [3], 81%; in assay [4], 70%; in assay [5] it was 19%; in [6] it was 21%. Also, the residual activity in assay [7] is 37%; in assay [8], 12%; in assay [9] it was 0%; in [10], -3%.

`Nc1ccc2ncnc(NCCc3ccc(Oc4ccccc4)cc3)c2c1`: the residual activity in [1] is 103%; in assay [2] it was 107%; in [3], 109%; in assay [4], 111%; in assay [5] it was 92%; in assay [6], 72%. In addition, the residual activity in assay [7] amounted to 111%; in [8], 86%; in assay [9], 89%; in assay [10], 102%.

Regarding `Cn1cnc2cc3c(Nc4cccc(Br)c4)ncnc3cc21`, the residual activity in assay [1] was 88%; in assay [2] it was 92%; in [3] it was 107%; in assay [4], 95%; in assay [5] it was 102%; in [6], 102%. In addition, the residual activity in assay [7] is 101%; in assay [8], 81%; in [9], 97%; in assay [10], 101%.

Turning to `O=C(Nc1cccc(Nc2nccc(Nc3cccc(C(F)(F)F)c3)n2)c1)C1CC1`, the residual activity in [1] came out at 103%; in assay [2], 88%; in assay [3], 114%; in [4], 89%; in assay [5], 89%; in assay [6], 89%. The residual activity came to 105% in assay [7], 89% in assay [8], 110% in assay [9] and 92% in assay [10].

For `CC#CC(=O)Nc1cc2c(Nc3ccc(F)c(Cl)c3)ncnc2cn1`, the residual activity in assay [1] came out at 95%; in assay [2], 79%; in [3] it was 123%; in assay [4], 102%; in [5] it was 97%; in [6], 105%. For the same compound, the residual activity was 90% in [7], 74% in [8], 90% in assay [9] and 84% in assay [10].

Regarding `N#C/C(=C(\N)Sc1ccc(N)cc1)c1ccccc1C(F)(F)F`, the residual activity worked out at 94% in [1]; 98% in assay [2]; 85% in assay [3]; 95% in [4]; 97% in assay [5]; 84% in [6]. For the same compound, the residual activity in [7] worked out at 109%; in [8] it was 95%; in [9] it was 105%; in assay [10], 104%.

For the compound `Cn1cc(/C=C2\C(=O)Nc3ccc(S(N)(=O)=O)cc32)c2ccccc21`, the residual activity in [1] worked out at 83%; in assay [2] it was 87%; in assay [3], 86%; in assay [4], 54%; in assay [5] it was 56%; in assay [6], 41%. Also, the residual activity in assay [7] worked out at 103%; in [8], 25%; in assay [9], 13%; in assay [10], 11%.

Regarding `COc1cc2ncnc(Nc3ccc(O)c(Br)c3)c2cc1OC`, the residual activity in [1] was found to be 91%; in assay [2], 71%; in [3] it was 117%; in assay [4], 108%; in assay [5] it was 83%; in [6] it was 72%. Besides, the residual activity amounted to 95% in [7], 90% in assay [8], 81% in [9] and 55% in [10].

In the case of `O=Nc1c(-c2c(O)[nH]c3ccccc23)[nH]c2ccccc12`, the residual activity in [1] was found to be 106%; in assay [2] it was 103%; in assay [3], 61%; in assay [4], 21%; in assay [5], 32%; in assay [6], 4%. Besides, the residual activity was determined as 85% in [7], 46% in [8], 8% in assay [9] and 2% in assay [10].

Take `COc1ccc(OC)c2c(=S)c3ccccc3[nH]c12`: the residual activity was determined as 88% in assay [1]; 95% in assay [2]; 93% in assay [3]; 122% in [4]; 100% in assay [5]; 89% in [6]. The residual activity in [7] is 103%; in assay [8] it was 79%; in [9], 74%; in assay [10], 99%.

These data come from ChEMBL document CHEMBL2218924, “A broad activity screen in support of a chemogenomic map for kinase signalling research and drug discovery” (Biochem J, 2013).
